Data taken from ChEMBL document CHEMBL4513216, “Probing the Open Global Health Chemical Diversity Library for Multistage-Active Starting Points for Next-Generation Antimalarials” (ACS Infect Dis, 2020).
In all, about 68,000 compounds went through this assay and about 2,700 (4%) showed an effect of 50% or more. The sample as a whole holds a higher share of strong results than the screen did.

Tested on: Plasmodium berghei
Experiment: Screen against P. berghei liver stage (PbLuc), transformed with Luciferase, at 2uM
Assay type: functional, HepG2
Details: tested at 2 uM

Row | SMILES | INHIBITION
1 | CC(=O)N(Cc1ncc(C)o1)C1CCN(CCc2cccs2)C1 (stereo unspecified) | 64.16%
2 | CCN1CCN(C)C(=O)C12CCN(Cc1ccsc1)CC2 | 39.18%
3 | COCc1nc(C(=O)NS(=O)(=O)c2ccc(Cl)cc2F)cs1 | -7.88%
4 | O=C([C@H]1COC[C@H]2CN(C3CCOCC3)C[C@H]21)N1CCCCO1 | -3.25%
5 | CCN(CC)S(=O)(=O)N1CC[C@H](c2ccccc2)[C@H]2NCCCC[C@H]21 | 39.99%
6 | Cc1cnc2[nH]c(C(F)(F)F)c(CN3CCCC(CO)C3)c2c1 (stereo unspecified) | 18.87%
7 | N#Cc1ccc(SCCCO)c(F)c1 | -22.89%
8 | CS(=O)(=O)NC[C@]12COC[C@H]1CN(CC1CCCC1)C2 | 13.65%
9 | COc1ccc(S(=O)(=O)Cc2cc(C)on2)cc1 | 21.24%
10 | Cc1cc(CNCC2(O)CCOCC2)ccc1Br | -6.29%
11 | O=C(NCCc1cscn1)c1coc(CN2CCOCC2)c1 | -0.28%
12 | O=C(CNC(=O)c1ccccc1F)NCc1ccccn1 | -20.05%
13 | COC(=O)[C@@H]1Cc2ncn(C(C)C)c2CN1S(=O)(=O)Cc1ccccc1 | 39.18%
14 | CCCc1cc(CNC2CCN(c3cc(C)nc(N)n3)CC2)on1 | -13.81%
15 | O=C([C@H]1CCCO1)N1CCC2(CC1)C(=O)N(CC1CC1)c1ccccc12 | 58.95%
16 | CNC(=O)C(C)(C)NC(=O)c1cc(COc2ccccc2OC)[nH]n1 | -25.61%
17 | Cc1cc(C)nc(NC2CCOC3(CCCC3)C2)n1 (stereo unspecified) | 10.23%
18 | COCC1N(C(=O)c2ccco2)C2CCC1(O)CC2 (stereo unspecified) | 3.88%
19 | O=C1C[C@H]2[C@@H](CCN2C(=O)Cc2cccs2)N1Cc1ccncc1 | 17.77%
20 | O=C1COC2(CCN(Cc3cccs3)CC2)CN1c1cncnc1 | 25.58%
21 | O=c1c(S(=O)(=O)N2CCCC2)cccn1Cc1ccccc1Cl | 52.89%
22 | CN1CCC2(CCCN(C(=O)c3cncn3C)C2)CC1 | 13.26%

Row | SMILES | INHIBITION
23 | CN1CCN(c2cnn(CCn3cccn3)c(=O)c2)CC1 | 26.14%
24 | CCN(CC(F)(F)F)C(=O)C1CCCN(Cc2nc(C)c(C)o2)C1 (stereo unspecified) | 35.46%
25 | CN(Cc1ccc(Cl)s1)C(=O)COc1cccc(C(N)=O)c1 | 34.61%
26 | Cc1nc(C)c(C(=O)Nc2cccc(CN3CCC(CO)CC3)c2)o1 | -8.84%
27 | c1cnc(N2CCOCC3(CN(Cc4nccs4)CCO3)C2)nc1 (stereo unspecified) | 14.39%
28 | CCCn1cc(-c2cc(-c3c[nH]cn3)c(C#N)c(N)n2)c(C)n1 | 38.15%
29 | O=C(Cn1cc(C(=O)O)ccc1=O)NCc1ccc(F)cc1Cl | 9.27%
30 | CS(=O)(=O)N1CCO[C@@H]2CCN(C(=O)c3cccs3)CC[C@H]21 | 51.36%
31 | COC(=O)[C@@H]1Cc2ncn(C)c2CN1S(=O)(=O)c1ccc(C)cc1 | 6.24%
32 | O=C(N[C@]12CC1CN(C(=O)c1ccco1)C2)c1ccoc1 (stereo partly specified) | 14.47%
33 | Cn1ccnc1CN1CCN(CC(=O)NCc2ccccc2F)CC1 | 26.09%
34 | Cc1ccoc1C1=NNC(=CN2CCCC(Cn3cncn3)C2)O1 (stereo unspecified) | 3.9%
35 | CCOC1CCN(C(=O)c2c(Cl)c3ccccc3n2C)CC1 | 2.8%
36 | CN(C)CC(=O)N1CCC2(CC1)COCCN(Cc1ccncc1)C2 | 32.66%
37 | CCc1cc(C(=O)N2Cc3ccccc3OC3(CCOCC3)C2)on1 | 14.05%
38 | CS(=O)(=O)CCC(=O)NC1(c2cccc(C(F)(F)F)c2)CCC1 | 61%
39 | O=C(NC1CCCC1)O[C@H]1COCCN(c2nc3ccccc3o2)C1 | 52.91%
40 | CC(=O)N(C)CC(=O)NC1(c2ccc(Cl)c(Cl)c2)CC1 | 23.45%
41 | O=C(c1ccco1)N1CCCC2(CCN(c3nncs3)C2)C1 (stereo unspecified) | -56.25%
42 | CCN1C(=O)CCC12CCCN(Cc1nccs1)CC2 (stereo unspecified) | -23.02%
43 | CN1CCC(N(Cc2ccncc2)Cc2nc3c(s2)CCCC3)CC1 | -1.15%
44 | COCc1nc(CNc2cc(C)on2)cs1 | -65.51%

Row | SMILES | INHIBITION
45 | CNC(=O)c1cccc(CNC(C)c2cc(C)ccc2OC(F)F)c1 (stereo unspecified) | 25.55%
46 | CCc1nn(C)c2[nH]nc(NC(=O)c3cccnc3OC)c12 | -3.4%
47 | CN1CCN(CCOc2ccc(NC(=O)c3ccoc3)cc2)CC1 | 6.78%
48 | COc1ncc(C2CC(=O)NCc3nc4ccccn4c32)cn1 (stereo unspecified) | -36.24%
49 | COC(=O)c1sc2cccc(F)c2c1CNC(=O)C1CCCO1 (stereo unspecified) | 50.3%
50 | COC(=O)c1ccc(S(=O)(=O)N(C)CC(N)=O)c(Cl)c1 | -3.54%
51 | O=C(NC1CC1)c1cn(C2CCN(c3cc(C4CC4)ncn3)CC2)nn1 | -26.81%
52 | c1ccc(COC[C@@H]2CCC[C@]23CN(Cc2nccs2)CCO3)nc1 | 17.24%
53 | Cc1ccccc1CN(CCN(C)C)Cc1ccc(O)c(C(=O)O)c1 | 56.76%
54 | Cc1cnc(N)c(C(=O)C2CCN(C(=O)C3CCC3)CC2)c1 | 61.16%
55 | CCn1c(-c2ccccc2)nn(CC(=O)NCCc2ccc(C)s2)c1=O | 47.25%
56 | CN(Cc1ccccc1)CC(O)Cn1cnc2ccc(Br)cc2c1=O (stereo unspecified) | -12.19%
57 | CN(Cc1cc(F)ccc1C#N)CC(C)(CO)CO | 55.36%
58 | O=C(Nc1ccc(-c2nc3c([nH]2)CCNC3)cc1)N1CCCC1 | -15.03%
59 | O=S1(=O)COCCN1Cc1ccc(Cl)c(F)c1 | 51.45%
60 | O=C(Nc1ccc(Cl)cc1)c1nn(C2CCS(=O)(=O)C2)c2c1CCCC2 (stereo unspecified) | 14.16%
61 | CCS(=O)(=O)c1ccc(N2CCC(NC(=O)NC(C)CO)CC2)cc1 (stereo unspecified) | 7.85%
62 | Cc1nn(C)c(C)c1C1CCCN1Cc1nc(-c2cccs2)no1 (stereo unspecified) | 45.83%
63 | Cc1nn(C)c(C)c1C(=O)N1CCN(c2ccncc2Cl)CC1 | 4%
64 | Cc1c(CNCCCOc2cccnc2)c2ccccc2n1CC(N)=O | 43.87%
65 | O=C(CCOc1ccccc1)N1CCCC(n2cncn2)C1 (stereo unspecified) | 33.5%
66 | c1ccc(-c2nc(CN3CCOC(Cn4cncn4)C3)cs2)cc1 (stereo unspecified) | 31.57%

Row | SMILES | INHIBITION
67 | Cc1cc(C)nc(N2CCOC(C)(C(=O)N(C)C)C2)n1 (stereo unspecified) | 19%
68 | COCC(=O)N1CCC(Oc2cccc(C)c2)CC1 | 58.53%
69 | Cc1ccc([C@@H]2CN(S(=O)(=O)N(C)C)C[C@H]2N(C)C)cc1 | 28.49%
70 | O=C1Nc2ccccc2CNC12CCN(CC1CCCC1)CC2 | -7.08%
71 | CN(C)c1ncncc1NC(=O)Cc1c[nH]c2ccc(F)cc12 | 10.04%
72 | CCOc1cc(C)nc(N2CCN(C(=O)c3csnn3)CC2)n1 | -14.16%
73 | CC(Cn1cncn1)NCc1nncn1C1CCCCC1 (stereo unspecified) | -28.93%
74 | O=C(N[C@]12CC1CN(C(=O)c1ccco1)C2)c1ccco1 (stereo partly specified) | -50.87%
75 | Cc1nc(C2CCCN(C(=O)C3=NN(C(C)C)C(=O)CC3)C2)no1 (stereo unspecified) | 21.24%
76 | Cc1noc(C)c1CN1CCC2(CC1)NC(=O)CC2c1ccccc1 (stereo unspecified) | 20.01%
77 | CC(C)C(=O)NC1CC2(CCN(CC(=O)N(C)C)CC2)c2ccccc21 (stereo unspecified) | -0.91%
78 | O=C(O)c1cc2c(nc1N1CCOCC1)CCN(C1CCOC1)CC2 (stereo unspecified) | -51%
79 | CSc1ncccc1C(=O)Nc1ccc(Cn2ccccc2=O)cc1 | 52.45%
80 | COC(=O)c1cccc2nc([C@H]3CCN(CC(C)C)C3)oc12 | 53.46%
81 | COc1cccc(-c2n[nH]cc2-c2nc(CC3CCN(C)CC3)no2)c1 | 38.67%
82 | CCNc1ncc(C)c(-c2cnn(C)c2)n1 | 8.26%
83 | Cc1cc(C2CCCN2C(=O)CN2CCc3ccccc32)on1 (stereo unspecified) | 18.37%
84 | CC(C)NC(=O)C1CCc2nnc(CNC(=O)C3CC3)n21 (stereo unspecified) | 52.23%
85 | CCCc1cc(N(CCOC)CC(F)F)n2ncnc2n1 | 55.18%
86 | COc1cccc2c1OCC(CNC(=O)Cc1cnccn1)C2 (stereo unspecified) | -20.89%
87 | Cc1ccc(-c2ccc(Cl)nn2)cc1S(=O)(=O)N1CCOCC1 | 4.88%
88 | Cc1cc(NC(=O)NCC(O)c2ccc(F)cc2)n(C)n1 (stereo unspecified) | 50.75%

Row | SMILES | INHIBITION
89 | O=C(O)c1ccc(S(=O)(=O)Nc2c(F)cccc2-n2cccn2)cc1 | -21.15%
90 | Cc1ccccc1-c1noc(CNc2ccc(F)cc2OCCO)n1 | 20.77%
91 | O=C(NCCc1ccncc1)C1CCN(Cc2ccco2)CC1 | -0.55%
92 | Cc1cc(C)nc(NCCC(=O)NCCn2ccnc2C)n1 | 28.4%
93 | O=C(c1csnn1)N1CCc2[nH]nc(COc3cccc(Cl)c3)c2C1 | 47.89%
94 | CC(NCCNS(=O)(=O)c1cccc(Cl)c1)C1CCOCC1 (stereo unspecified) | 53.16%
95 | Cc1cc(C)nc(N2CCCC(C)(c3[nH]ncc3C(=O)N(C)C)C2)n1 (stereo unspecified) | -81.44%
96 | Cc1csc(CN(CC2CCCO2)C(=O)c2cccnc2C)n1 (stereo unspecified) | -5.92%
97 | Cc1cn[nH]c1C1COCCN1C(=O)c1ccc2[nH]nnc2c1 (stereo unspecified) | 37.33%
98 | O=C1CC2(CCN(c3nncs3)C2)CN1c1ccc2c(c1)OCCO2 (stereo unspecified) | 58.16%
99 | CCCC(=O)NS(=O)(=O)c1ccc(C#N)c(C(F)(F)F)c1 | 4.68%
100 | CC(C)NC(=O)N1CCCC(Cn2cc(-c3ccc(F)cc3)nn2)C1 (stereo unspecified) | -17.86%
101 | Cc1nnc(NCc2cccnc2N(C)C)c(C#N)c1C | 53.03%
102 | COc1ccc(CCNC(=O)N2CCCC(c3nncn3C)C2)cc1 (stereo unspecified) | 55.45%
103 | CCN(Cc1ccc2c(c1)OCO2)S(=O)(=O)N(C)C(C)C | 41.99%
104 | Cc1ccc(-c2cc(CNC(=O)N3CCC(O)CC3)on2)cc1 | -5.7%
105 | CN(C)S(=O)(=O)N1CCO[C@H]2[C@H](Oc3cccnc3)CC[C@@H]21 | -16.75%
106 | O=C(Nc1nc(-c2ccccc2)ns1)N1CCN(C(=O)C2CC2)CC1 | 7.3%
